Assay results as given in PubChem BioAssay AID1239 (SRMLSC, 2008).
Out of some 190,000 compounds screened, about 3,100 (1.6%) were called active. No stated cut-off is given here; in the data, active means fold change above about 3.3; inconclusive means no clear call, values can overlap the other calls; inactive means below that. The entries come from a sample that favours actives as a whole.

Assay: NF-kB upregulation, human neuronal cells – cell-based, HTS, primary screen (AID 1239)
Details: NF-kB reporter expression, at 12.5 µM, active compounds read high
In the case of `Cc1ccc(NC(=O)c2cc(-c3ccc(C)o3)nc3ccccc23)nc1`, the fold change is reported as 0.88 (inactive).
In the case of `CC1CC(C)CN(S(=O)(=O)c2ccc(C(=O)NN3CCOCC3)cc2)C1` (stereo unspecified), the fold change is reported as 1.27 (inactive).
With `COc1ccc(C(=O)NCC(=O)N/N=C/c2ccc([N+](=O)[O-])s2)cc1OC` the fold change was 0.62 (inactive).
With `CC(C)N1CCC(=NNc2ccc([N+](=O)[O-])cc2S(=O)(=O)N2CCOCC2)CC1` the fold change was 1.19 (inactive).
In the case of `O=C(O)c1ccc(N/N=C/c2cn(-c3ccccc3)nc2-c2cccs2)cc1`, the fold change is reported as 6.86 (active).
For `O=C(c1cnn2ccccc12)N1CCc2ccccc21`, the fold change was 3.74 (active).
With `COc1ccc(-c2[nH]ncc2CN(C)Cc2cc(C)[nH]n2)c(F)c1` the fold change was 0.97 (inactive).
In the case of `NC(=O)Cc1ccc2sc(-c3ccccc3)nc2c1`, the fold change is reported as 6.92 (active).
In the case of `CCCCOc1ccc(C(=O)NCc2ccncc2)cc1`, the fold change is reported as 1.15 (inactive).
For `NC(N)=Nc1nc2ccc(Br)cc2c(=O)[nH]1`, the fold change was 3.87 (active).
In the case of `Cc1cccc(C(=O)N2CCCN(C(=O)c3cccc(C)c3)CC2)c1`, the fold change is reported as 1.1 (inactive).
In the case of `CCOC(=O)c1c(N)nn(C(=O)c2ccccc2)c1-c1ccccc1`, the fold change is reported as 1.07 (inactive).
For `O=C(CSc1nc2ccccc2[nH]1)c1cccs1`, the fold change was 3.8 (active).
For `C=CCN(Cc1nc(-c2cc(OC)c3c(c2)OCO3)oc1C)C1CCS(=O)(=O)C1` (stereo unspecified), the fold change was 1.14 (inactive).
With `COc1ccc(CN2CCN(Cc3cn(C)nc3-c3ccccc3)CC2CCO)c(C)c1C` (stereo unspecified) the fold change was 1.01 (inactive).
With `O=C(O)c1ccc(NC(=O)C2CCCCC2)cc1` the fold change was 1.04 (inactive).
In the case of `Cc1nn(C)c(C)c1S(=O)(=O)N1CCC(CO)(Cc2ccc(Cl)cc2)CC1`, the fold change is reported as 0.97 (inactive).
For `O=C(/C=C/c1ccc(Cl)cc1)Nc1ccc(S(=O)(=O)Nc2ncccn2)cc1`, the fold change was 0.93 (inactive).
For `CCCNS(=O)(=O)c1ccc(CCC(=O)N2CCCC2)cc1`, the fold change was 1.25 (inactive).
With `Cc1csc(=Nc2ccccc2)n1CCO` the fold change was 1.05 (inactive).
For `NC(=O)Cn1nc([N+](=O)[O-])nc1Oc1ccc(Br)cc1`, the fold change was 0.99 (inactive).
In the case of `O=C(Nc1cccc(-c2nnc(-c3ccccc3)o2)c1)C1CCCO1` (stereo unspecified), the fold change is reported as 0.88 (inactive).
For `CC(C)(C)NC(=O)Cn1cnc2cc([N+](=O)[O-])ccc2c1=O`, the fold change was 1.11 (inactive).
In the case of `CC(=O)Nc1ccc(-c2csc(NC(=O)Nc3ccccc3)n2)cc1`, the fold change is reported as 1.32 (inactive).
In the case of `CC(C)N1CCC(NC(=O)Nc2ccccc2)CC1`, the fold change is reported as 1.04 (inactive).
In the case of `CC(C)(C)NS(=O)(=O)c1ccc(NC(=O)NC2CCCCC2)cc1`, the fold change is reported as 0.89 (inactive).
In the case of `CCC(C)(C)c1ccc(OCC(=O)N(C)C)c(C(C)(C)CC)c1`, the fold change is reported as 0.82 (inactive).
With `O=C(N/N=C/c1ccc(OCC2COCCO2)cc1)c1ccc(Br)cc1` (stereo unspecified) the fold change was 0.81 (inactive).
In the case of `CCOC(=O)CSc1nnc(-c2ccncc2)o1`, the fold change is reported as 1.05 (inactive).
In the case of `CN(c1ccc(C(=O)NCCC2=CCCCC2)cc1)S(C)(=O)=O`, the fold change is reported as 3.37 (active).
With `CCOC(=O)Cc1csc(NC(=O)COc2ccc3c(C)cc(=O)oc3c2)n1` the fold change was 0.61 (inactive).
For `CC(O)CNCCOc1cccc(Oc2ccccc2)c1` (stereo unspecified), the fold change was 1.14 (inactive).
For `Cc1ccc(-c2csc(NNC(=O)c3ccccc3)n2)cc1`, the fold change was 0.64 (inactive).
In the case of `CCc1nnc(NC(=O)CCCSc2nc3ccccc3[nH]2)s1`, the fold change is reported as 1.01 (inactive).
With `N#CCC(=O)N/N=C/c1ccc(SCC(=O)Nc2ccccc2)o1` the fold change was 1.28 (inactive).
With `COc1ccccc1N(C)S(=O)(=O)c1ccc(Cl)c(C(=O)N2CCC(C(N)=O)CC2)c1` the fold change was 1.12 (inactive).
With `CCN(CC)CCNS(=O)(=O)c1ccc(/C=C/C(=O)O)cc1` the fold change was 1.3 (inactive).
With `CCCC1(C(=O)OC)NC(c2ccco2)C2C(=O)N(C)C(=O)C21` (stereo unspecified) the fold change was 1 (inactive).
For `C(=N\Nc1ccc2ccccc2n1)/c1ccc2c(c1)OCO2`, the fold change was 1.78 (inactive).
In the case of `Cc1c(NC(=O)CSc2cccc3cccnc23)c(=O)n(-c2ccccc2)n1C`, the fold change is reported as 7.73 (active).
For `Cc1ccccc1Nc1nc(N)nc(CSc2ccccc2)n1`, the fold change was 5.08 (active).
In the case of `Cc1ccc(NC(=S)NCc2ccccc2Cl)c(C)c1`, the fold change is reported as 0.92 (inactive).
In the case of `COc1ccc(OC)c(Nc2nc(-c3ccc(O)c(O)c3)cs2)c1`, the fold change is reported as 1.32 (inactive).
In the case of `O=c1c2c(nc3n1CCCCC3)sc1c(O)cccc12`, the fold change is reported as 4.86 (active).
With `Cc1c(NC(=O)Nc2ccccc2)cccc1[N+](=O)[O-]` the fold change was 1.43 (inactive).
For `Oc1ccc(-c2csc(Nc3cccnc3)n2)cc1`, the fold change was 3.24 (inactive).
In the case of `Cc1nc(-c2ccc(Cl)cc2)sc1C(=O)CBr`, the fold change is reported as 1.42 (inactive).
In the case of `O=C1/C(=C/c2cccs2)CCC1C1CCCC1` (stereo unspecified), the fold change is reported as 5.68 (active).
With `CCN(CC)C(=O)C(=O)c1cn(CC(=O)NCc2ccc3c(c2)OCO3)c2ccccc12` the fold change was 1.39 (inactive).
In the case of `O=C(Nc1ccccc1)c1ccccc1NC(=O)C(F)(F)F`, the fold change is reported as 0.9 (inactive).
In the case of `Cc1ccc2c(c1)C(O)(CC(=O)c1cccc(-n3cccc3)c1)C(=O)N2` (stereo unspecified), the fold change is reported as 1.11 (inactive).
For `Cc1cccc(NC(=S)Nc2ccc(Cl)c(Cl)c2)c1`, the fold change was 0.6 (inactive).
For `O=C(CCC1CCCN(Cc2ccc(O)c(Cl)c2)C1)NCc1ccccc1F` (stereo unspecified), the fold change was 1.07 (inactive).
With `Cc1nonc1NC(=O)CSc1nc2ccccc2cc1C#N` the fold change was 1.83 (inactive).
In the case of `COc1cccc(-c2nc3cc(C)ccc3o2)c1`, the fold change is reported as 6.47 (active).
With `O=C(O)/C=C/c1cn(-c2ccccc2)nc1-c1cccs1` the fold change was 1.14 (inactive).
With `COc1ccc(N2C(=O)C(Cc3ccccc3)NC2=S)cc1` (stereo unspecified) the fold change was 1.19 (inactive).
For `O=C(NC(=S)Nc1ccc(NC(=O)c2cccs2)cc1)c1ccc([N+](=O)[O-])cc1`, the fold change was 1.11 (inactive).
For `O=C(CSc1nnc2ccccn12)c1ccccc1`, the fold change was 1.88 (inactive).
In the case of `CN(C)CCCN1C(=O)CSC1c1ccc([N+](=O)[O-])cc1` (stereo unspecified), the fold change is reported as 1.03 (inactive).
In the case of `CC(C(=O)O)n1cnc2sc3c(c2c1=O)CCCC3` (stereo unspecified), the fold change is reported as 1.12 (inactive).
With `O=c1cc(CSc2ccc(Cl)cc2)nc(N2CCOCC2)[nH]1` the fold change was 1.5 (inactive).
With `O=C(NCCc1ccccc1)c1ccc(NC2=NC3CS(=O)(=O)CC3S2)cc1` (stereo unspecified) the fold change was 1.1 (inactive).
For `CN1CCN(CC(=O)Nc2cccc([N+](=O)[O-])c2)CC1`, the fold change was 1.37 (inactive).
For `O=C(Nc1ccn(Cc2ccccc2)n1)c1n[nH]c([N+](=O)[O-])c1Cl`, the fold change was 3.79 (active).
With `Cc1ccc(C(=O)Nc2cccc3ncccc23)cc1[N+](=O)[O-]` the fold change was 1.38 (inactive).
In the case of `COc1ccc(NC(=O)CSc2nc(C)cs2)cc1`, the fold change is reported as 1.38 (inactive).
In the case of `COc1cccc(C(=O)NNC(=O)c2ccccc2Br)c1`, the fold change is reported as 1.05 (inactive).
With `O=C(NCCC1=CCCCC1)C1CCN(Cc2cnn(-c3ccccc3)c2-n2cccc2)CC1` the fold change was 0.8 (inactive).
For `O=C(NC(=S)Nc1cccc(-c2ccc(CO)o2)c1)c1cccs1`, the fold change was 10.1 (active).
For `CSc1ccc(/C=N/NC(=O)c2cccc(Cl)c2)cc1`, the fold change was 3.71 (active).
With `Cc1cccc2c(=O)n3c(nc12)CCCCC3` the fold change was 1.11 (inactive).
With `CC1=NN(c2ccccc2)C(=O)C1C(=O)c1ccc([N+](=O)[O-])cc1` (stereo unspecified) the fold change was 0.91 (inactive).
With `COc1ccc(C(=O)Nc2ccc(F)cc2F)cc1` the fold change was 3.39 (active).
In the case of `O=C(Cc1cccc2ccccc12)NCCC1=CCCCC1`, the fold change is reported as 1.12 (inactive).
For `O=C(NC(=S)Nc1ccc(S(=O)(=O)Nc2ncccn2)cc1)c1cccc(Br)c1`, the fold change was 0.92 (inactive).
For `CCn1c(N)c(Br)c(=O)[nH]c1=O`, the fold change was 0.94 (inactive).
In the case of `COc1ccc(-c2ccc(CCC(=O)O)n2-c2ccc(O)cc2)cc1`, the fold change is reported as 0.84 (inactive).
For `Cc1ccc(-c2nnc(-c3ccc(NC(=O)c4cccs4)cc3)o2)cc1`, the fold change was 1.45 (inactive).
For `Cc1cc(NS(=O)(=O)c2ccc(NC(=O)c3cccc(OC(F)F)c3)cc2)nc(C)n1`, the fold change was 1.45 (inactive).
With `Nc1ncc(-c2cc3ccccc3oc2=O)s1` the fold change was 3.48 (active).
With `S=c1[nH]ccn1-c1ccc(Cl)cc1` the fold change was 1.14 (inactive).
In the case of `Cc1ccc(C(=O)NNC(=O)c2cccs2)cc1`, the fold change is reported as 1.67 (inactive).
With `O=C(Nc1ccc(Cl)cn1)Nc1cccs1` the fold change was 1.65 (inactive).
For `Cc1cccc(NC(=S)NCCc2ccc(F)cc2)c1C`, the fold change was 1.04 (inactive).
In the case of `Cc1csc(NC(=O)NC2(C(F)(F)F)Oc3ccccc3O2)n1`, the fold change is reported as 5.29 (active).
For `CCc1ccc(NC(=O)N2CCN(c3ccccc3)CC2)cc1`, the fold change was 1.34 (inactive).
In the case of `CNC(=O)CSc1nnnn1-c1ccc(C)cc1C`, the fold change is reported as 1.23 (inactive).
With `Cc1cs/c(=N\N=C\c2ccc(O)cc2)n1Cc1ccco1` the fold change was 4.11 (active).
In the case of `Clc1ccc(Nc2nc(-c3cccs3)cs2)nc1`, the fold change is reported as 12.4 (active).
In the case of `O=C(O)Cc1sc(-c2ccc(C(=O)O)cc2)nc1-c1ccccc1`, the fold change is reported as 1.21 (inactive).
With `COc1ccc(C(=O)CSc2nnnn2C)c(OC)c1` the fold change was 1 (inactive).
For `COC(=O)c1sc2[nH]c(=S)n(N)c(=O)c2c1C`, the fold change was 1.19 (inactive).
With `O=C(CSc1ccsc1[N+](=O)[O-])N1CCCCC1` the fold change was 1.39 (inactive).
For `C=CCN1C2CCCC1CC(NC(=S)Nc1cccc(OC)c1)C2` (stereo unspecified), the fold change was 1.07 (inactive).
For `CCSc1nnc(NC(=O)c2ccc(C)cc2)s1`, the fold change was 5.31 (active).
For `CC(C)CCC(C)NC(=O)c1ccc2nccnc2c1` (stereo unspecified), the fold change was 1.64 (inactive).
With `C=CCn1c(-c2sc(-c3ccccc3)nc2C)n[nH]c1=S` the fold change was 1.29 (inactive).
With `CSCC(=O)N1CCCC(C(=O)c2cc(F)ccc2F)C1` (stereo unspecified) the fold change was 1.18 (inactive).
For `Cn1cc(CCC(=O)N2CCCC(C(=O)c3ccc(C(C)(C)C)cc3)C2)cn1` (stereo unspecified), the fold change was 0.83 (inactive).
In the case of `COc1ccc2nc(SCc3ccccc3)nc(C)c2c1`, the fold change is reported as 9.79 (active).
With `COc1ccc(CN2CCCC(CNC(=O)c3ccc(F)cc3)C2)cc1OC` (stereo unspecified) the fold change was 1.13 (inactive).
For `O=C(CCc1nnc(CCCCc2ccccc2)o1)NC(c1cccnc1)C(F)(F)F` (stereo unspecified), the fold change was 0.86 (inactive).
With `COc1ccc(C(=O)/C=C/Nc2ccccn2)cc1` the fold change was 2.22 (inactive).
For `c1ccc(-n2ncc3c(N4CCCC4)ncnc32)cc1`, the fold change was 5.1 (active).
In the case of `CN(Cc1ccc2nsnc2c1)Cc1nc(Cc2cccc(F)c2)no1`, the fold change is reported as 1.05 (inactive).
